Test results reported in PubChem BioAssay (EPA / NIEHS).
Records with an inconclusive call do not appear. The source made the active and inactive calls. The calls were made as follows: active = hit-call score of the fitted dose curve at least 0.9, where 1 is the maximum; inconclusive = response in the unintended direction; inactive = score below 0.9.

Assays:
[1] = tested on: rat Monoamine Oxidase, MAO-A, Central (MAOAC), gene 29253; assay: NVS_ENZ_rMAOAC: NovaScreen (NVS) Enzymatic Assay for rat Monoamine Oxidase, MAO-A, Central (MAOAC) (AID 2283243);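 also: potency refers to inhibition seen as signal drop below DMSO baseline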
Experimental: (§1) NVS_ENZ_rMAOAC is a biochemical, single-readout assay that uses extracted gene-proteins from Rat brain in a tissue-based cell-free assay. Measurements were taken 1.5 hours after chemical dosing in a 96-well plate.NVS_ENZ_rMAOAC is one of one assay component(s) measured or calculated from the NVS_ENZ_rMAOAC assay. It is designed to make measurements of enzyme activity, a form of enzyme reporter, as detected with scintillation counting signals by Lysate-based radiodetection technology.Data from the assay component NVS_ENZ_rMAOAC was analyzed into 1 assay endpoint. This assay endpoint, NVS_ENZ_rMAOAC, was analyzed in the positive analysis fitting direction relative to DMSO as the negative control and baseline of activity. Using a type of enzyme reporter, loss-of-signal activity can be used to understand changes in the enzymatic activity as they relate to the gene Maoa. Furthermore, this assay endpoint can be referred to as a primary readout, because this assay has produced multiple assay endpoints where this one serves a enzymatic activity function. To generalize the intended target to other relatable targets, this assay endpoint is annotated to the oxidoreductase intended target family, where the subfamily is monoamine oxidase.
Binding assays used specific radioligands (tritiated, iodinated) with non-radioactive competitive displacement ligands in agonist or antagonist protocols (as indicated) and various reference compounds and inhibitors to titrate specific binding to receptors and transporters. Most enzyme assays (CYPs, kinases, phosphatases, proteases, HDACs) used recombinant protein and specific substrates (fluorescence mostly, some colorimetric and radioactive) and inhibitors, followed by a biochemical separation of substrate and product. All assays for the biochemical HTS were initially run in duplicate at a single concentration (10 uM for CYP450 assays and 25 uM for all others). […] Each assay was run with positive and negative controls, and concurrent controls on every plate. The follow-up (secondary) screen tested active chemical-pairs in concentration series, as well as a few additional assays not tested in the primary screen, some selected negative inactives, and several cases re-run in the concentration series for confirmatory purposes.

[2] = molecular target: rat Monoamine Oxidase, MAO-B, Central (MAOBC), Maob (gene 25750) (UniProt P19643); assay: NVS_ENZ_rMAOBC: NovaScreen (NVS) Enzymatic Assay for rat Monoamine Oxidase, MAO-B, Central (MAOBC) (AID 2283238)
Experimental: as §1, with “NVS_ENZ_rMAOBC” for “NVS_ENZ_rMAOAC”, “1.17” for “1.5”, “plate.NVS_ENZ_rMAOBC” for “plate.NVS_ENZ_rMAOAC”, “NVS_ENZ_rMAOBC,” for “NVS_ENZ_rMAOAC,”, “Maob.” for “Maoa.”
(§2) Binding assays used specific radioligands (tritiated, iodinated) with non-radioactive competitive displacement ligands in agonist or antagonist protocols (as indicated) and various reference compounds and inhibitors to titrate specific binding to receptors and transporters. Most enzyme assays (CYPs, kinases, phosphatases, proteases, HDACs) used recombinant protein and specific substrates (fluorescence mostly, some colorimetric and radioactive) and inhibitors, followed by a biochemical separation of substrate and product. All assays for the biochemical HTS were initially run in duplicate at a single concentration (10 uM for CYP450 assays and 25 uM for all others). Assay-chemical combinations meeting a pre-defined threshold (e.g., 30% inhibition and other criteria defined below) were then run in singleton concentration-response format with maximum concentration of 20 uM for CYPs and 50 uM for all others. Each assay was run with positive and negative controls, and concurrent controls on every plate. The follow-up (secondary) screen tested active chemical-pairs in concentration series, as well as a few additional assays not tested in the primary screen, some selected negative inactives, and several cases re-run in the concentration series for confirmatory purposes.

[3] = molecular target: Adenosine receptor A1 (Bos taurus) (UniProt P28190); assay: NVS_GPCR_bAdoR_NonSelective: NovaScreen (NVS) G Protein-Coupled Receptor Assay for bovine Adenosine Receptor (AdoR), Non-selective Binding (AID 2283244)
Summary of the method: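 Cell-free binding with membranes from bovine striatum: radioligand displaced by test chemical, read after 1 h by filtration and scintillation. Single-point 25 uM duplicate primary, 50 uM top concentration in follow-up curves, DMSO baseline.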

[4] = tested on: bovine Histamine 1 Receptor (H1), gene 281231; assay: NVS_GPCR_bH1: NovaScreen (NVS) G Protein-Coupled Receptor Assay for bovine Histamine 1 Receptor (H1) (AID 2283246)
Summary of the method: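 Hits from a 25 uM duplicate primary screen were retested in concentration series (top 50 uM); binding measured as scintillation-counted displacement of radioligand from bovine cerebellar membranes after 1 h, normalised to DMSO.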

[5] = molecular target: bovine Dopamine Receptor (DR), Non-selective Binding, DRD1 (gene 281125) (UniProt Q95136); assay: NVS_GPCR_bDR_NonSelective: NovaScreen (NVS) G Protein-Coupled Receptor Assay for bovine Dopamine Receptor (DR), Non-selective Binding (AID 2283241)
Summary of the method: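 Filter-based radioligand binding with bovine striatal membrane, incubated 1 h; DMSO as negative baseline. Initial duplicate single-point test at 25 uM preceded concentration series for actives.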

[6] = molecular target: rat Monoamine Oxidase, MAO-B, Peripheral (MAOBP), Maob (gene 25750) (UniProt P19643); assay: NVS_ENZ_rMAOBP: NovaScreen (NVS) Enzymatic Assay for rat Monoamine Oxidase, MAO-B, Peripheral (MAOBP) (AID 2283242)
Experimental: as §1, with “NVS_ENZ_rMAOBP” for “NVS_ENZ_rMAOAC”, “1.17” for “1.5”, “plate.NVS_ENZ_rMAOBP” for “plate.NVS_ENZ_rMAOAC”, “NVS_ENZ_rMAOBP,” for “NVS_ENZ_rMAOAC,”, “Maob.” for “Maoa.”
as §2

[7] = tested on: guinea pig Leukotriene B4 Receptor (LTB4), gene 100379538; assay: NVS_GPCR_gLTB4: NovaScreen (NVS) G Protein-Coupled Receptor Assay for guinea pig Leukotriene B4 Receptor (LTB4) (AID 2283247)
Summary of the method: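 Membranes from guinea pig spleen incubated 2 h with radioligand and compound; bound counts measured by filtration and scintillation. Screened first at 25 uM in duplicate, then actives titrated to a 50 uM top concentration relative to DMSO.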

[8] = NVS_GPCR_bNPY_NonSelective: NovaScreen (NVS) G Protein-Coupled Receptor Assay for bovine Neuropeptide Y (NPY) Receptor, Non-selective Binding (AID 2283245)
Summary of the method: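 Displacement of radioligand from bovine hippocampal membrane receptors, read by filtration and scintillation counting after 1 hour. Concentration-response to a top of 50 uM followed a 25 uM duplicate primary screen. Loss of signal versus DMSO.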

[9] = molecular target: human Serotonin, 5-Hydroxytryptamine Receptor 2A (5HT2A), HTR2A (gene 3356) (UniProt P28223); assay: NVS_GPCR_h5HT2A: NovaScreen (NVS) G Protein-Coupled Receptor Assay for human Serotonin, 5-Hydroxytryptamine Receptor 2A (5HT2A) (AID 2283249)
Experimental: NVS_GPCR_h5HT2A is a biochemical, single-readout assay that uses extracted gene-proteins from Human cortex in a tissue-based cell-free assay. Measurements were taken 1.5 hours after chemical dosing in a 48-well plate.NVS_GPCR_h5HT2A is one of one assay component(s) measured or calculated from the NVS_GPCR_h5HT2A assay. It is designed to make measurements of radioligand binding, a form of binding reporter, as detected with scintillation counting signals by Filter-based radiodetection technology.Data from the assay component NVS_GPCR_h5HT2A was analyzed into 1 assay endpoint. This assay endpoint, NVS_GPCR_h5HT2A, was analyzed in the positive analysis fitting direction relative to DMSO as the negative control and baseline of activity. […] Furthermore, this assay endpoint can be referred to as a primary readout, because the performed assay has only produced 1 assay endpoint. […]
Binding assays used specific radioligands (tritiated, iodinated) with non-radioactive competitive displacement ligands in agonist or antagonist protocols (as indicated) and various reference compounds and inhibitors to titrate specific binding to receptors and transporters. Most enzyme assays (CYPs, kinases, phosphatases, proteases, HDACs) used recombinant protein and specific substrates (fluorescence mostly, some colorimetric and radioactive) and inhibitors, followed by a biochemical separation of substrate and product. […]

[10] = molecular target: sheep Cyclooxygenase-1 (Cox1), PTGS1 (gene 443551) (UniProt P05979); assay: NVS_ENZ_oCOX1: NovaScreen (NVS) Enzymatic Assay for sheep Cyclooxygenase-1 (Cox1) (AID 2283239);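 also: actives reduce cyclooxygenase activity so potencies are for inhibitors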
Summary of the method: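 Native ovine seminal vesicle protein serves as enzyme source in this biochemical assay. Colorimetric signal is recorded 0.66 h after chemical addition, and decreases versus the DMSO control define activity.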

Sequence of bovine Dopamine Receptor (DR), Non-selective Binding, DRD1 (gene 281125) (Q95136 whole entry, looked up): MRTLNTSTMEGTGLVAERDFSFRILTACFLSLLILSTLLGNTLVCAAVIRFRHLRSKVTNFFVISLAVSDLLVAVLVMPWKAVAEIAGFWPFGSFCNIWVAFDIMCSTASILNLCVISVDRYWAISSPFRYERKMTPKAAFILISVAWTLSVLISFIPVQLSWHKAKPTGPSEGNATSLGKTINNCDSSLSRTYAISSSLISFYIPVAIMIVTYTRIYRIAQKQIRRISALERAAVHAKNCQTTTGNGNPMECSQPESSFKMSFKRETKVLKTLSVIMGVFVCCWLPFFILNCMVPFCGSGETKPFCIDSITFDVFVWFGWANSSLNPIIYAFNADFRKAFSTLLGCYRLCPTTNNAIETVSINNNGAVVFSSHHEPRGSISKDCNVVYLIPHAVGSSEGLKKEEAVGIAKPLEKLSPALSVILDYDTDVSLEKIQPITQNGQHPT
Sequence of rat Monoamine Oxidase, MAO-B, Central (MAOBC), Maob (gene 25750) (P19643 whole entry, looked up): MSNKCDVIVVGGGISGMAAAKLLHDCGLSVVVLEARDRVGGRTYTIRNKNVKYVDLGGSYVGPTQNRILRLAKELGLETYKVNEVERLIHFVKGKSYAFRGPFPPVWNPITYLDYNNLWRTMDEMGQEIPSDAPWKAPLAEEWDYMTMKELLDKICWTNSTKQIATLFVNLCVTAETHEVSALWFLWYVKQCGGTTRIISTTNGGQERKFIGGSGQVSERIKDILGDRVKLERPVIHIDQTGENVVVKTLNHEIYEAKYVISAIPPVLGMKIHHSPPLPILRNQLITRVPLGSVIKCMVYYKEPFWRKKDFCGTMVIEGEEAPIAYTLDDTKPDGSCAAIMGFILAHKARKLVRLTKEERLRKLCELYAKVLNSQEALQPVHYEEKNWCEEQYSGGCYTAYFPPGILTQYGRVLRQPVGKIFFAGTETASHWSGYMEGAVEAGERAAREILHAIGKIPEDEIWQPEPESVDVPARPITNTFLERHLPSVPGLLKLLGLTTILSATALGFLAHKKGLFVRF
Sequence of rat Monoamine Oxidase, MAO-B, Peripheral (MAOBP), Maob (gene 25750) (P19643 whole entry, looked up): as above
Sequence of sheep Cyclooxygenase-1 (Cox1), PTGS1 (gene 443551) (P05979 whole entry, looked up): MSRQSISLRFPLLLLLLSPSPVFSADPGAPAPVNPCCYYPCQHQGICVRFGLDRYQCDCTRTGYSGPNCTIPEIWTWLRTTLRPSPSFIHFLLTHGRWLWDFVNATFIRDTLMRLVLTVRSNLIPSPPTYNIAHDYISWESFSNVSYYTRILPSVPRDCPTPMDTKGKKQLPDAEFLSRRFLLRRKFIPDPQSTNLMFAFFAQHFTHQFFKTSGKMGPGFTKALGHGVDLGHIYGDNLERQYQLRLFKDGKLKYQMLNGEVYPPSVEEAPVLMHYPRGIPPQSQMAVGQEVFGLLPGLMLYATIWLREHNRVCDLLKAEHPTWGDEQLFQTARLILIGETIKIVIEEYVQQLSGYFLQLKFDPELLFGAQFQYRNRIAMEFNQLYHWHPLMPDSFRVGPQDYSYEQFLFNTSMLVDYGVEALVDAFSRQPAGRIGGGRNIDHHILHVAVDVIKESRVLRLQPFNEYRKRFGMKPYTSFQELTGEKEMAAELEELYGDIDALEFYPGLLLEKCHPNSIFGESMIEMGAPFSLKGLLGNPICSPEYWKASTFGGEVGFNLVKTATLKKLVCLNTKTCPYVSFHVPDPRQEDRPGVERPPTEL
Sequence of Adenosine receptor A1 (Bos taurus) (P28190 whole entry, looked up): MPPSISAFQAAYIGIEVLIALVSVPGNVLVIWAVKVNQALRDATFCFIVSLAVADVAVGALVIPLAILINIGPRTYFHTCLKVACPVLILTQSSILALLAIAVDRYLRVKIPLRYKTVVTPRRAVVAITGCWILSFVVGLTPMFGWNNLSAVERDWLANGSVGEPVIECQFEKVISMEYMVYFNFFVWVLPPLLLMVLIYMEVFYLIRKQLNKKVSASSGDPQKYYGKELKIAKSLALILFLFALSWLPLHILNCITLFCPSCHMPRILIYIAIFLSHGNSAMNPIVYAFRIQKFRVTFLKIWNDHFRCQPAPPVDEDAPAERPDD
Sequence of human Serotonin, 5-Hydroxytryptamine Receptor 2A (5HT2A), HTR2A (gene 3356) (P28223 whole entry, looked up): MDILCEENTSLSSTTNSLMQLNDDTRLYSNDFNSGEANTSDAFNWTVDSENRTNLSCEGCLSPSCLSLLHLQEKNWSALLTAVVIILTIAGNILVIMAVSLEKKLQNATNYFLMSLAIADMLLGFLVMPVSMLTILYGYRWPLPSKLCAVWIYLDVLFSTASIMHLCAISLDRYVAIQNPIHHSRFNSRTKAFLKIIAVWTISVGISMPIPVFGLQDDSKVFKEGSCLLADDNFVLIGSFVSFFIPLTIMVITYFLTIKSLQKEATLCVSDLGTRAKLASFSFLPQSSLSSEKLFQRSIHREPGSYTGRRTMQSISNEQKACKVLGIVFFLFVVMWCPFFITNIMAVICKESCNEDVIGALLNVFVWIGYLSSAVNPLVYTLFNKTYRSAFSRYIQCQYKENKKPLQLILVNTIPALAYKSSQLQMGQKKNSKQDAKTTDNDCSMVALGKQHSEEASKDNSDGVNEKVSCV

Nc1c(Cl)c(F)nc(OCC(=O)O)c1Cl
AC50 [1]: 46.8 µM (active)

COP(=S)(OC)Oc1ccc([N+](=O)[O-])c(C)c1
outcome [1]: inactive

CC1(C)CCC(=Cc2ccc(Cl)cc2)C1(O)Cn1cncn1 (stereo not drawn)
outcome [2]: inactive

CCC(C)n1c(=O)[nH]c(C)c(Br)c1=O (stereo not drawn)
outcome [3]: inactive
outcome [4]: inactive

Cc1ccc(N=CN(C)C=Nc2ccc(C)cc2C)c(C)c1
outcome [2]: inactive
AC50 [1]: 1.66 µM (active)

CC(C)NC(=O)N1CC(=O)N(c2cc(Cl)cc(Cl)c2)C1=O
outcome [5]: inactive

CNC(=O)Oc1cccc2ccccc12
AC50 [2]: 6.28 µM (active)
AC50 [6]: 25 µM (active)
AC50 [1]: 13.8 µM (active)

CCN(CC)C(=O)C(C)Oc1cccc2ccccc12 (stereo not drawn)
outcome [7]: inactive

Cc1nc(N(C)C)nc(OC(=O)N(C)C)c1C
AC50 [1]: 12.8 µM (active)

CCOP(=S)(OCC)Oc1nc(Cl)n(C(C)C)n1
outcome [8]: inactive

CN=C=S
outcome [6]: inactive

O=C1C2CC=CCC2C(=O)N1SC(Cl)(Cl)Cl (stereo not drawn)
outcome [9]: inactive

N#Cc1c(Cl)cccc1Cl
AC50 [2]: 25 µM (active)
outcome [1]: inactive

CCCN(CC)CC1COC2(CCC(C(C)(C)C)CC2)O1 (stereo not drawn)
outcome [5]: inactive
outcome [6]: inactive

CC(C)=CC1C(C(=O)OCc2coc(Cc3ccccc3)c2)C1(C)C (stereo not drawn)
outcome [5]: inactive
AC50 [7]: 6.5 µM (active)

CC(C)N1C(=O)N(c2ccccc2)CSC1=NC(C)(C)C
outcome [6]: inactive

CCN(CC)c1nc(C)cc(OP(=S)(OC)OC)n1
outcome [7]: inactive

C=C(C)CN(CC)c1c([N+](=O)[O-])cc(C(F)(F)F)cc1[N+](=O)[O-]
outcome [7]: inactive

CNC(=O)N(C)c1nnc(C(C)(C)C)s1
outcome [10]: inactive

COCC(C)N(C(=O)CCl)c1c(C)csc1C (stereo not drawn)
outcome [10]: inactive

O=C(Nc1ccccc1-c1ccc(Cl)cc1)c1cccnc1Cl
outcome [6]: inactive

COc1ccc(-c2ccccc2)cc1NNC(=O)OC(C)C
AC50 [2]: 0.0452 µM (active)
AC50 [6]: 0.139 µM (active)
AC50 [1]: 0.599 µM (active)

Cc1cc(C)nc(Nc2ccccc2)n1
outcome [1]: inactive

COP(=S)(OC)SCn1nnc2ccccc2c1=O
outcome [6]: inactive
AC50 [3]: 8.1 µM (active)
AC50 [4]: 2.4 µM (active)

N#Cc1c[nH]cc1-c1cccc2c1OC(F)(F)O2
outcome [2]: inactive
outcome [1]: inactive
outcome [8]: inactive
